Test results published in the supplement of paper PMC11732987, “Enantioselective OTUD7B fragment discovery through chemoproteomics screening and high-throughput optimisation” (Communications Chemistry, 2025).

Tests used:
Assay in all cases: log2 ratio of Biotin-Ahx-Ub-VS probe labelling (fragment/DMSO); higher = less target engagement (more negative = stronger competition), active = hit call of the paper (q ≤ 0.05, log2 ratio ≤ -1)
Details in all cases: compound concentration: 200 uM; treatment time: 3 h
USP42 = molecular target: T1, USP42 (UniProt Q9H9J4)
T1 sequence (whole entry): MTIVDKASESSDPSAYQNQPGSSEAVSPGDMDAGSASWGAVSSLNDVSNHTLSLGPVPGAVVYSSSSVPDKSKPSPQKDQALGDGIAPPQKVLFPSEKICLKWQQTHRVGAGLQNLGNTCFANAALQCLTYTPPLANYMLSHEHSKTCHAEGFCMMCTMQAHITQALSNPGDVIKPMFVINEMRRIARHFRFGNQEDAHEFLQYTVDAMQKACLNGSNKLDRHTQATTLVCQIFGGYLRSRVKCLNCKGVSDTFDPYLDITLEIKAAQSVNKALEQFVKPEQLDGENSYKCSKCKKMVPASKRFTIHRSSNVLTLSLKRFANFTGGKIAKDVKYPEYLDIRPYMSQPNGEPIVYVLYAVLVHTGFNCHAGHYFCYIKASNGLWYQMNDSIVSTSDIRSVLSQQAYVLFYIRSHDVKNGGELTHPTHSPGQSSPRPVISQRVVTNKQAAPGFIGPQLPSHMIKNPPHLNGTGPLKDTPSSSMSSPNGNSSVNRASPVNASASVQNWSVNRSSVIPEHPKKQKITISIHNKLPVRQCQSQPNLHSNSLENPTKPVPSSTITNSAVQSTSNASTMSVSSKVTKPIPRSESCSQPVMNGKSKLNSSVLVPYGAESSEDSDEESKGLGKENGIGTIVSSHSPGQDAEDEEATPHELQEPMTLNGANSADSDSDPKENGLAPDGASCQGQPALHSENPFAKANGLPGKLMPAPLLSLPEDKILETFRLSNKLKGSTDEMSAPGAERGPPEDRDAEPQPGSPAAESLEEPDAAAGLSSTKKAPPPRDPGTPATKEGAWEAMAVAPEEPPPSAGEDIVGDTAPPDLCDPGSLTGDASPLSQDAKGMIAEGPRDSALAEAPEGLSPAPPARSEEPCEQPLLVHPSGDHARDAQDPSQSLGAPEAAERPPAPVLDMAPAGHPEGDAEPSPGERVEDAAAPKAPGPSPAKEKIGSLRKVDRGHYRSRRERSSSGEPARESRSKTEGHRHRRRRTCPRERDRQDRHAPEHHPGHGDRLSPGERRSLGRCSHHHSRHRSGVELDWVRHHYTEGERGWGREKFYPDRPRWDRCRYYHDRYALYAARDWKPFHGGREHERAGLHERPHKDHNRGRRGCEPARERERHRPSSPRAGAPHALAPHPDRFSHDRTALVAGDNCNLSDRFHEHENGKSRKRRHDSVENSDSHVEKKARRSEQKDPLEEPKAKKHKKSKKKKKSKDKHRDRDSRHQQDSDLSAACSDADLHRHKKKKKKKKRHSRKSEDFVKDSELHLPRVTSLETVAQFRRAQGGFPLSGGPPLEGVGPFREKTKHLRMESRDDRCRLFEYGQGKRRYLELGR
Outline: (§1)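 Triplicate samples of HEK293T lysate, 495 µg each, received fragment at 200 µM or vehicle for 3 h, followed by Biotin-Ahx-Ub-VS (0.5 µM final) for 1 h. After NeutrAvidin enrichment of labelled DUBs and LysC/trypsin digestion, peptides were run by diaPASEF LC-MS/MS. The values are average log2 fragment/vehicle ratios from global-median-normalised Spectronaut label-free quantities, tested by unpaired t-test on proteins having ≥2 unique peptides.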

USP46 = USP46 (UniProt P62068)
Outline: as §1

USP47 = molecular target: T2, USP47 (UniProt Q96K76)
T2 sequence (whole entry): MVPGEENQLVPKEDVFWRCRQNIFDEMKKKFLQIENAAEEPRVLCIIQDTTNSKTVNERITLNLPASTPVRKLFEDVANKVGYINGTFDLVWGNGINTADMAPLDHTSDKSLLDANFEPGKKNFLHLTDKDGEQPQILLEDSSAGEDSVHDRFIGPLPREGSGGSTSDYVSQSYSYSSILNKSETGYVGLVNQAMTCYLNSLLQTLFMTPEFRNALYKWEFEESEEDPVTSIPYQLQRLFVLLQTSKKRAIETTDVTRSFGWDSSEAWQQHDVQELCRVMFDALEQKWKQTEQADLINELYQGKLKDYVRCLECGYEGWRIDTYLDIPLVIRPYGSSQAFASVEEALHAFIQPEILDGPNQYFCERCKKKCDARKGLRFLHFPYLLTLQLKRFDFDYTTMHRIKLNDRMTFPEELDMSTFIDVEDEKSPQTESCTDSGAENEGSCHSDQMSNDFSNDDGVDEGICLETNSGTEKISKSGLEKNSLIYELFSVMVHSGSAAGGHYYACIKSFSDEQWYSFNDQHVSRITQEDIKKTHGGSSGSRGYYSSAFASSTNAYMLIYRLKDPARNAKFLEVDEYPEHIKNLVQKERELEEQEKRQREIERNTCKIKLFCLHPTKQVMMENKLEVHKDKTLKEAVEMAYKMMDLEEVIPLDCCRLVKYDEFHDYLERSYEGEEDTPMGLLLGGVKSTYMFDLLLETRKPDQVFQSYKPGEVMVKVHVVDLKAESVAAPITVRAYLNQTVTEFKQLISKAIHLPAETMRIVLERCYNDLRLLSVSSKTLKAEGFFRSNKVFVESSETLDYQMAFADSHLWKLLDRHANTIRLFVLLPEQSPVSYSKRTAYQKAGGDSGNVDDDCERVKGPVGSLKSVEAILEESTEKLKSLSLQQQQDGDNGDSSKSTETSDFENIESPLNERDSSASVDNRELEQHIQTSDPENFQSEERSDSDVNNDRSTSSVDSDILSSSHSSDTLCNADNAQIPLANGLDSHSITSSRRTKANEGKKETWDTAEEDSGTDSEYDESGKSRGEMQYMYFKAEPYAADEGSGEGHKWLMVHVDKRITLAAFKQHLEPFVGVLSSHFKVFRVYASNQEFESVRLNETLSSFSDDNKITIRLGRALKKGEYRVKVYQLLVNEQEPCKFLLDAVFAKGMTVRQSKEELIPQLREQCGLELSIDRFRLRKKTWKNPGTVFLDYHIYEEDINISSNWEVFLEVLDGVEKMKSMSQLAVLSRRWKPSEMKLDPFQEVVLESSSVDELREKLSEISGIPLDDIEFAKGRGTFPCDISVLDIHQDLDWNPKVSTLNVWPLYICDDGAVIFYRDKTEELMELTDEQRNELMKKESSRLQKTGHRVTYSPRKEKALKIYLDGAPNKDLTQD
Outline: as §1

USP48 = molecular target: T3, USP48 (UniProt Q86UV5)
T3 sequence (whole entry): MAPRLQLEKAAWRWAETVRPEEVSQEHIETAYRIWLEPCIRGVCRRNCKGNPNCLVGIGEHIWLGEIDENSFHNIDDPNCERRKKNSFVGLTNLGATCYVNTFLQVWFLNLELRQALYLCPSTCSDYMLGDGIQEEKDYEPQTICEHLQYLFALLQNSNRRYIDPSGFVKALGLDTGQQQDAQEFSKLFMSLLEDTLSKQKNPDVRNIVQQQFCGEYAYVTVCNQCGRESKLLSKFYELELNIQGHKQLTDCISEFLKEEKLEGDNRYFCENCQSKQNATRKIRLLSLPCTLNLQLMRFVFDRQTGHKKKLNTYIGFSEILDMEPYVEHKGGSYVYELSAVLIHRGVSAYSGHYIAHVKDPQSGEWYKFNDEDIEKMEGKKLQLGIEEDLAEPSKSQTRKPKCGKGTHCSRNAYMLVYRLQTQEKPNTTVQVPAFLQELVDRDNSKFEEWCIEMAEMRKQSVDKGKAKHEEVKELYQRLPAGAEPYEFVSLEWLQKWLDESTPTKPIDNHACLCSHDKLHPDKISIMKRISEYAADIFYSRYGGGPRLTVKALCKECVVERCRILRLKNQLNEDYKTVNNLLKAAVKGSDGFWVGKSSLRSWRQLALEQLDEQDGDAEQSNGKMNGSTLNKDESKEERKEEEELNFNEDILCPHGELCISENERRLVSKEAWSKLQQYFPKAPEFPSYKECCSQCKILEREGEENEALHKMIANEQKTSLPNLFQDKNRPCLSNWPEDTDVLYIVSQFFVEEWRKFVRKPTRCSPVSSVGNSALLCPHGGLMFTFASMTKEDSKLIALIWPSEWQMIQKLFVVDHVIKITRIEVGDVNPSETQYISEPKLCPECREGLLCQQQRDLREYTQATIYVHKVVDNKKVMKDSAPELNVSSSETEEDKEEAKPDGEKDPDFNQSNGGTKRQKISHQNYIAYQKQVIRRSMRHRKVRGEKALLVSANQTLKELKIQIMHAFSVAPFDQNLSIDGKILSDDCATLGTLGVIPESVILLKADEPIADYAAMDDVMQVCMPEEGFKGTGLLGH
Outline: as §1

USP5 = molecular target: T4, USP5 (UniProt P45974)
T4 sequence (whole entry): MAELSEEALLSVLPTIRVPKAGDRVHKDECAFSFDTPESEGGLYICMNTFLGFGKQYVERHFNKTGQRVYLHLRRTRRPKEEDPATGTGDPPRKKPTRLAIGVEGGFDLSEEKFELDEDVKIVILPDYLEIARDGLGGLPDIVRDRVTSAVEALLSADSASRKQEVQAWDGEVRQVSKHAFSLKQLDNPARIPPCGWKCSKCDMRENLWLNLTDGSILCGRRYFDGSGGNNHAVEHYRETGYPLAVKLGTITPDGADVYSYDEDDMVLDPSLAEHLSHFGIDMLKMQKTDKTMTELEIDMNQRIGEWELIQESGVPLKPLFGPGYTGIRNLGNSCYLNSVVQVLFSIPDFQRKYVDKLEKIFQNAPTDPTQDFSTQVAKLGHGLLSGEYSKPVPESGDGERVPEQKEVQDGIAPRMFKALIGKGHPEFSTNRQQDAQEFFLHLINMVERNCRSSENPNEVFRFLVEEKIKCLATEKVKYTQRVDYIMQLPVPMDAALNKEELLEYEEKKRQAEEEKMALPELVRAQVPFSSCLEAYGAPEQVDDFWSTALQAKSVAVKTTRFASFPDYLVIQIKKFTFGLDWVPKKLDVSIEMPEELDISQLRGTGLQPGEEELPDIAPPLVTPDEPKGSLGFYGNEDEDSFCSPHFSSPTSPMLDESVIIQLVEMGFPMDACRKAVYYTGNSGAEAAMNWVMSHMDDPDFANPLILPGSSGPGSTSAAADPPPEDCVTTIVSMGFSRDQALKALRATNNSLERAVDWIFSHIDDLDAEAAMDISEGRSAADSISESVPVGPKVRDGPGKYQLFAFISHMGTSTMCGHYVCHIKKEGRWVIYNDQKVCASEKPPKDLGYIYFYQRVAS
Outline: as §1

USP54 = USP54 (UniProt Q70EL1)
Outline: as §1

USP7 = USP7 (UniProt Q93009)
Outline: as §1

USP8 = molecular target: T5, USP8 (UniProt P40818)
T5 sequence (whole entry): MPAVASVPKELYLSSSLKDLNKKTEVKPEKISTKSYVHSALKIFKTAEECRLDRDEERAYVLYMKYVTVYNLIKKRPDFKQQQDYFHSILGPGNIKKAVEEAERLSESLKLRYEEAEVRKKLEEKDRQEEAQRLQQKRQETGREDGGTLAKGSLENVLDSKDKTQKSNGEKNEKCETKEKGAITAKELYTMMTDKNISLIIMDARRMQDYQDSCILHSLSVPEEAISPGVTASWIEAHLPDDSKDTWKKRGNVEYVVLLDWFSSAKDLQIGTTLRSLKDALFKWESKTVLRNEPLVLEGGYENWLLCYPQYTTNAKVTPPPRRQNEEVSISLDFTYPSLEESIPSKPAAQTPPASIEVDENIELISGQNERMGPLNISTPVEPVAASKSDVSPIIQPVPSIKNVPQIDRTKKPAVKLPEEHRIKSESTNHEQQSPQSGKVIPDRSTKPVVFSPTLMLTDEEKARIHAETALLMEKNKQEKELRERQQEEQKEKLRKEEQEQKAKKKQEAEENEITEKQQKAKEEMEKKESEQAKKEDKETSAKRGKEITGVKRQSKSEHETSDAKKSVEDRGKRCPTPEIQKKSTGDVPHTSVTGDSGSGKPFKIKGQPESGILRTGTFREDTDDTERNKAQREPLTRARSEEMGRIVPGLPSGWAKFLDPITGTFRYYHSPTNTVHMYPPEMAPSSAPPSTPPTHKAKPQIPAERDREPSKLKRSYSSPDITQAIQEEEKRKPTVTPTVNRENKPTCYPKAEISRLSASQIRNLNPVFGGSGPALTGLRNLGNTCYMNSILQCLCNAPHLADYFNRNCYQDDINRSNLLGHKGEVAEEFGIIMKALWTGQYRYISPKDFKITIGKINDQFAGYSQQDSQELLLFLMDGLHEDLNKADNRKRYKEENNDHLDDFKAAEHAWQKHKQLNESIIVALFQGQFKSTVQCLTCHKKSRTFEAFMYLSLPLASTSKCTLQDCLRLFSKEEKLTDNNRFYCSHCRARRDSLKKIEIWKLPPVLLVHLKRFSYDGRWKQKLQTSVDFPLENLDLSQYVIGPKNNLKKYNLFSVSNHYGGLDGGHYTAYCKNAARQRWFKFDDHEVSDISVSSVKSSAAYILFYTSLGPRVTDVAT
Outline: as §1

USP9X = USP9X (UniProt Q93008)
Outline: as §1

UniProt O00487 = molecular target: UniProt O00487
Outline: as §1

Measured: log2 ratio of Biotin-Ahx-Ub-VS probe labelling

Sequence of USP54 (Q70EL1 whole entry): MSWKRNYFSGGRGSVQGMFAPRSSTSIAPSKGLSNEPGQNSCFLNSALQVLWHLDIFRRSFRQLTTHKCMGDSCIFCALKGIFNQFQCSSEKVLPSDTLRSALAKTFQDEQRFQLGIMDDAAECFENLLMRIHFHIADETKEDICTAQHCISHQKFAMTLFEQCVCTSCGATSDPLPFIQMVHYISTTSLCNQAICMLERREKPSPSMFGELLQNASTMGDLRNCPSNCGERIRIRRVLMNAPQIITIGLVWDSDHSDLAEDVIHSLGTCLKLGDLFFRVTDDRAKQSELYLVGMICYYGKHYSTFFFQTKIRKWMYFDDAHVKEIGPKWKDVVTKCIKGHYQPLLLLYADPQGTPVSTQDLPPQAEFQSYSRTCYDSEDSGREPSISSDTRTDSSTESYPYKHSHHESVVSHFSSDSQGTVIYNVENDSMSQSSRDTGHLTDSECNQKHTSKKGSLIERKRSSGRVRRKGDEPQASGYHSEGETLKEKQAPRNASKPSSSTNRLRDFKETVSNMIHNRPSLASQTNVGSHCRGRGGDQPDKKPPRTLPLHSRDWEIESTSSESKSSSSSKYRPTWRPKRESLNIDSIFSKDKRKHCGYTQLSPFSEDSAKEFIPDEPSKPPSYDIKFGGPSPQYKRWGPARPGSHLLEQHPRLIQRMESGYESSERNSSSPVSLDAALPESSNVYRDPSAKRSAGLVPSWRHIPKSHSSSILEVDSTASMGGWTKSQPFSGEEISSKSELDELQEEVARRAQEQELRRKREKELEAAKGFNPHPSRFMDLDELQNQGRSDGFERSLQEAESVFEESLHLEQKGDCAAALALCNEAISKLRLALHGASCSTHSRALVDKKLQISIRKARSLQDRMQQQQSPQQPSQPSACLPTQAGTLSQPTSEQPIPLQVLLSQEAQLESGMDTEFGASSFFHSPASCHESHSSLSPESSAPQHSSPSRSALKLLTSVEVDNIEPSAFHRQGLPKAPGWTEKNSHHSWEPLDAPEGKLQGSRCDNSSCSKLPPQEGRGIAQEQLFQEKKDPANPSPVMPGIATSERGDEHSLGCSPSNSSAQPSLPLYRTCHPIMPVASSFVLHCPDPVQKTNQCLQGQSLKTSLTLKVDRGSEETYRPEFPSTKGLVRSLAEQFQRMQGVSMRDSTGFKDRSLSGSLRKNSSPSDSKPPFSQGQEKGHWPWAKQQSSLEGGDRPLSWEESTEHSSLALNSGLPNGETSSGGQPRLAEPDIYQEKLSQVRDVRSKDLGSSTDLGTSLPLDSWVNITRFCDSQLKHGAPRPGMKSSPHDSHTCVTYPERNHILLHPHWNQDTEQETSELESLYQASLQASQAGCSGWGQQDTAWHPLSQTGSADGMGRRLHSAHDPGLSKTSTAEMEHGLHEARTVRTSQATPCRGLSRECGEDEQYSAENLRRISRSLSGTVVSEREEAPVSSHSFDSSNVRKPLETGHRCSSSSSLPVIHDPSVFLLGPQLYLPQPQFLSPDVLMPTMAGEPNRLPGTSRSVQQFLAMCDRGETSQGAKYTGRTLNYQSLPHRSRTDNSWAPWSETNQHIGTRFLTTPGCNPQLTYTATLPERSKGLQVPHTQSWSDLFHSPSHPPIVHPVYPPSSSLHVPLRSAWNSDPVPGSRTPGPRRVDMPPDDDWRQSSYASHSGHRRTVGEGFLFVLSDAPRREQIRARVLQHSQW
Sequence of USP9X (Q93008 whole entry): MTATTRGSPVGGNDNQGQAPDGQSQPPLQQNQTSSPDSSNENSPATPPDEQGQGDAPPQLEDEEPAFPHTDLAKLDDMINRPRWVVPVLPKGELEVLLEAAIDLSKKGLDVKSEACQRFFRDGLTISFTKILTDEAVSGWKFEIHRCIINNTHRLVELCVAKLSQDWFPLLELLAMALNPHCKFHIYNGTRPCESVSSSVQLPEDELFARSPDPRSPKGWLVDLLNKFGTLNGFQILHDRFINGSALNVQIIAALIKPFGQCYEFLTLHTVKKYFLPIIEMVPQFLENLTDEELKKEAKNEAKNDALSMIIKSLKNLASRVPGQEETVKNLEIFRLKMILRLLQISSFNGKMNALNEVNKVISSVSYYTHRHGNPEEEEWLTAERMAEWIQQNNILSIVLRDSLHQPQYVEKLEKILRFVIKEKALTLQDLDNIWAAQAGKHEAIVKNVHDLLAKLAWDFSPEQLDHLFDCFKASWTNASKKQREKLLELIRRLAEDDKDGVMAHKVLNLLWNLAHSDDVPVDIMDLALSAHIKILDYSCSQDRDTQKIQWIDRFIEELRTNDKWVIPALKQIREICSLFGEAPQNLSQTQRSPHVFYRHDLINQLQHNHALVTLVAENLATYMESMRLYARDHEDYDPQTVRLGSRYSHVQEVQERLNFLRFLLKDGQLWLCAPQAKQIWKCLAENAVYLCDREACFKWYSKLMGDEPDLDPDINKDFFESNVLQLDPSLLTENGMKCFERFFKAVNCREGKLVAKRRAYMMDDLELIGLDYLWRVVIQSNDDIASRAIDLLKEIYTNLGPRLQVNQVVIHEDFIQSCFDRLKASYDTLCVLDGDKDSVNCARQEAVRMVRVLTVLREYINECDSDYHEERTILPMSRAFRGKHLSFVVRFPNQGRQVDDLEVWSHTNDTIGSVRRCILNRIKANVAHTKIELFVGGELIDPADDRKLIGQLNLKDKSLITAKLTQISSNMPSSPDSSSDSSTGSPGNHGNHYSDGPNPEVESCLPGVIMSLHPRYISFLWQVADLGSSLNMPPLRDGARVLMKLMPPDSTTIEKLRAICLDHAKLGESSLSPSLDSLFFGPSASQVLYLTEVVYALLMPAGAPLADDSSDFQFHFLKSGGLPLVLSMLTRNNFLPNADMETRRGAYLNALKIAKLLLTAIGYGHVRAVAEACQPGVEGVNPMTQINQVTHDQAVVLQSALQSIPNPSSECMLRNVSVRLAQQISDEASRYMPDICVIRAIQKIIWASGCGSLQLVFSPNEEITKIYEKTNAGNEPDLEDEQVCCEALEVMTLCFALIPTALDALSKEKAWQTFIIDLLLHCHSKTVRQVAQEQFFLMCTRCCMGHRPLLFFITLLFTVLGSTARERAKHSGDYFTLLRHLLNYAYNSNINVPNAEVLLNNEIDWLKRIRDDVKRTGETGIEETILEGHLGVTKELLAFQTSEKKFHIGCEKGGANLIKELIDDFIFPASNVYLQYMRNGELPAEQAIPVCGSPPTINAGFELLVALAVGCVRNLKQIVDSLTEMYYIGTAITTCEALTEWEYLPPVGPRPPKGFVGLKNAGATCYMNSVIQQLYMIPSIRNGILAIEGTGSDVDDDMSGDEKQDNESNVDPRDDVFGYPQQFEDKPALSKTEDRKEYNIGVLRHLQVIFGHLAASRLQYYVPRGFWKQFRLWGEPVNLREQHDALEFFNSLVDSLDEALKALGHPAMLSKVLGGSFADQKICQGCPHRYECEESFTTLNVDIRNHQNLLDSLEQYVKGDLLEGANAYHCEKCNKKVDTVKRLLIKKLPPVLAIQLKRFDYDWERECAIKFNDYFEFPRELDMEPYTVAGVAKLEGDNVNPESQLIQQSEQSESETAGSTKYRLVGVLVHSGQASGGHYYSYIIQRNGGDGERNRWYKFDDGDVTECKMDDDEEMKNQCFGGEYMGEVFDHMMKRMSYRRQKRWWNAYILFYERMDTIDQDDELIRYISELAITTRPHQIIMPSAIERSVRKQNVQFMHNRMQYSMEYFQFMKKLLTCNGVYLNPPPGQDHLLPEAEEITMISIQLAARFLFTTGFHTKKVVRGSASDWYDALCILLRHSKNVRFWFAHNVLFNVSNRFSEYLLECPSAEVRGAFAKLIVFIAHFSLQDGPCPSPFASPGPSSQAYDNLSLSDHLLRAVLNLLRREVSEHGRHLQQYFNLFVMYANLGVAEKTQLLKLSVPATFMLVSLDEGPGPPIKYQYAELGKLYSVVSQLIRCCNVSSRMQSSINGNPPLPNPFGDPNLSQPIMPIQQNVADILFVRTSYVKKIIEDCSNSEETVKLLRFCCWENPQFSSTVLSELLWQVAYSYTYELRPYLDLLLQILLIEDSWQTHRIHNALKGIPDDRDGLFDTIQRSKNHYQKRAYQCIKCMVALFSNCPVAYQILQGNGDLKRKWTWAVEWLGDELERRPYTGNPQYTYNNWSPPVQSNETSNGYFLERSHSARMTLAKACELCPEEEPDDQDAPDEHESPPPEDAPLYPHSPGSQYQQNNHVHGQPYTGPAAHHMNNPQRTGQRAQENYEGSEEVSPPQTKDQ
Sequence of USP46 (P62068 whole entry): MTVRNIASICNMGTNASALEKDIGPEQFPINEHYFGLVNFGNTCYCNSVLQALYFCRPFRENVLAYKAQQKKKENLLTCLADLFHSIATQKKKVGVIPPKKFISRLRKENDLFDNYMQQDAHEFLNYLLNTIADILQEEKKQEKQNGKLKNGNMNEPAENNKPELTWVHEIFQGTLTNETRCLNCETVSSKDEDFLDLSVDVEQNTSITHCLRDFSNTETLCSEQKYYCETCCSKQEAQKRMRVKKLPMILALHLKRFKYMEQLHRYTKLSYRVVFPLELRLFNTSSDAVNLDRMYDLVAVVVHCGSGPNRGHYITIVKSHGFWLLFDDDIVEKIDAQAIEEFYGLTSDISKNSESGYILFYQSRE
Sequence of UniProt O00487 (O00487 whole entry): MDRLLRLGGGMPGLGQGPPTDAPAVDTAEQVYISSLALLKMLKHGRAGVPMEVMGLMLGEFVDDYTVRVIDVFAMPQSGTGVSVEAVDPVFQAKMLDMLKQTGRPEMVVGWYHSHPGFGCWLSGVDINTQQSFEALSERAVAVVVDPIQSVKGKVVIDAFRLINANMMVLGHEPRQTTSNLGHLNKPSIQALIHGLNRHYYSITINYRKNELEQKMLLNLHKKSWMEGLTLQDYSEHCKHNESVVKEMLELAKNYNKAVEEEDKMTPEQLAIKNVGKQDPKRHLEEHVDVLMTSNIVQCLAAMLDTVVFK

Cc1cccc(N2CCC(NC(=O)CCl)C2=O)c1 (stereo not given)
inactive: USP42 -0.395 | USP46 0.013 | USP47 -0.0227 | USP48 -0.138 | USP5 -0.179 | USP54 0.699 | USP7 -0.204 | USP8 -0.325 | USP9X -0.421 | UniProt O00487 0.133
